High-throughput results deposited in PubChem BioAssay by Broad Institute.
Yp Topo-I inh: inhibitors of Yersinia pestis topoisomerase I | Y. pestis Topo-I cleavage product accumulation, plate reader | activity, % at 10 µM | actives 0.064% (n = 360,000) | AID 504884; in the data active means activity above about 50%, passing the limit was not always enough
PfHsp40 rescue: rescue of PfHsp40-mediated yeast toxicity; S. cerevisiae expressing PfHsp40, growth rescue, ATP luminescence; AID 504582; growth rescue, % at 12.5 µM; actives 0.68% (n = 340,000); in the data active means growth rescue above about 28%, passing the limit was not always enough;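 further: yeast W303a lacking pdr1 and pdr3 grown in galactose medium; growth measured after three days at 30 °C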
TcdB GH inh: TcdB glycohydrolase inhibition. P18177. TcdB glycohydrolase enzymatic assay, plate reader. inhibition, % at 9.99 µM. actives 0.24% (n = 350,000). AID 652162; in the data active means inhibition above about 10%
FadD28 FP inh: inhibitors of Mycobacterium tuberculosis FadD28 bisubstrate binding | FadD28 bisubstrate probe binding, fluorescence polarization | inhibition, % at 12.5 µM | actives 0.22% (n = 360,000) | AID 588549; in the data active means inhibition above about 8.5%, passing the limit was not always enough
Mtb BioA inh: blocks M. tuberculosis BioA enzyme activity; inhibition, % at 9.99 µM; actives 0.096% (n = 360,000); purified M. tuberculosis BioA enzyme, plate reader; in the data active means inhibition above about 40%
PrP UTR inh: inhibition of PrP 5' UTR reporter expression; cell-based PrP 5' UTR mRNA reporter, plate reader; inhibition, % (test concentration not listed); actives 0.35% (n = 340,000); AID 488862; in the data active means inhibition above about 52%; further: 0 = median of the neutral control wells
Starred values were filed as active, the others as inactive; · = no result given; ! = a repeat was not active. Most compounds without a hit are left out; they make up all but 1.2% or so of the library.

SMILES	Yp Topo-I inh	PfHsp40 rescue	TcdB GH inh	FadD28 FP inh	Mtb BioA inh	PrP UTR inh
COc1ccc(N=Nc2cc(OC)c(N)cc2OC)cc1	-7.8	1.6	10.5*	0.8	12.0	-26.5
COCCCNc1oc(-c2ccccc2F)nc1C#N	9.7	34.4*	1.4	-3.0	-1.0	-28.7
COc1ccc(C(CNC(=O)c2oc3ccc(OC)cc3c2C)N2CCCC2)cc1 (stereo not given)	-3.1	0.1	11.8*	-2.9	-6.8	-10.4
COc1ccc2c3c(n(C)c2c1)[C@@H](CO)N(CC1CCOCC1)CC31CN(CC2CCOCC2)C1	·	·	-1.0	·	·	·
COc1ccc(N=C(C)C2=C(O)c3ccccc3C2=O)cc1	-2.3	-1.1	·	1.4	-1.8	-13.7
CC(C)N1CCc2c(sc(NC(=O)c3cc4cc([N+](=O)[O-])ccc4s3)c2C(N)=O)C1	-25.3	-0.3	1.6	14.5*	0.0	-23.7
COc1ccc(S(=O)(=O)N(C)C[C@H]2Oc3cc(C4=CCCC4)ccc3S(=O)(=O)N([C@@H](C)CO)C[C@H]2C)cc1	·	·	-0.1	·	-0.3	·
Cc1cccc(CSc2nnnn2-c2ccccc2)c1	12.4	32.6*	·	-1.5	·	-1.8
Nc1nc(N)nc(-c2cc(O)ccc2O)n1	-7.0	-1.8	-10.4	-2.2	-1.9	6.3
O=C1CCCC2=C1Sc1ccccc1N2	3.3	0.5	10.5*	0.0	6.4	-14.3
O=C1c2cc(Br)ccc2N(Cc2ccc(Br)cc2)S(=O)(=O)C1c1cc(Cl)c(Cl)cc1[N+](=O)[O-] (stereo not given)	-3.0	143.3*	-1.0	29.9*	-1.9	-6.4
N#C/C(=C\c1cccc(Oc2ccccc2)c1)C(=O)N1CCOCC1	5.7	235.1*	1.4	-5.8	-2.1	-15.7
Cc1ccc(S(=O)(=O)Nc2ccc3c(c2)C(=O)N([C@@H](C)CO)C[C@@H](C)[C@@H](CN(C)S(C)(=O)=O)O3)cc1	·	·	0.9	·	5.4	·
CCOC(=O)C1=C(C)NC2=C(C(=O)CCC2)C1c1coc2ccccc2c1=O (stereo not given)	-0.4	0.7	1.7	-3.3	-0.7	-14.5
Oc1ccccc1Cl	-4.5	2.0	1.2	-0.4	1.0	-17.4
CO[C@H]1CN(C)C(=O)c2ccc(NC(=O)C3CC3)cc2OC[C@@H](C)N(C(=O)c2ccccc2F)C[C@H]1C	·	·	0.3	·	1.7	·
COc1ccc(N2CC(C(=O)Nc3cccc(S(=O)(=O)N4CCCC4)c3)CC2=O)c(OC)c1 (stereo not given)	-11.1	0.0	0.1	-1.1	0.8	-6.6
COc1ccc2[nH]c(=O)c(CN(Cc3cccnc3)C(=O)Nc3ccccc3)cc2c1	9.7	287.8*	·	-4.2	1.6	-7.5
Cc1cc(C)cc(NC(=O)c2ccc(Cn3nc(C)c(Cl)c3C)o2)c1	21.9	1.6	·	-5.3	1.9	-20.4
c1cc(SC2CCCCC2)cc(-c2nc3cnccn3c2NC2CCCCC2)c1	19.4	0.3	0.6	-4.6	-4.1	0.0
O=c1[nH]c(-c2ccccc2)nn1-c1ccc(Br)cc1Br	1.6	35.4*	-0.7	-1.6	-1.3	-7.2
CNc1ccc2oc(C[C@H]3O[C@@]4(CC[C@H]3C)O[C@H]([C@H](C)C(=O)c3ccc[nH]3)[C@H](C)C[C@H]4C)nc2c1C(=O)O	-6.7	142.8*	1.2	-0.7	-1.7	5.6
O=C(O)CSc1nc(-c2ccccc2)nc2c1oc1ccccc12	12.3	13.4	·	-9.0	1.5	-7.5
CC(Cl)C(=O)c1c(N)n(C)c(=O)n(C)c1=O (stereo not given)	1.9	-0.2	0.4	-1.4	·	-19.3
CCN(Cc1cc(=O)n2ccsc2n1)c1cccc2ccccc12	22.6	178.2*	-6.1	-1.0	·	-13.2
SMILES	Yp Topo-I inh	PfHsp40 rescue	TcdB GH inh	FadD28 FP inh	Mtb BioA inh	PrP UTR inh
C[C@@H]1CCCCO[C@@H](CN(C)C(=O)CCC(F)(F)F)[C@H](C)CN([C@@H](C)CO)C(=O)c2cc(NC(=O)c3ccccc3)ccc2O1	·	·	-9.8	·	-0.1	·
C[C@@H]1CN([C@@H](C)CO)C(=O)c2cc(NC(=O)C3CC3)ccc2O[C@H]1CN(C)Cc1ccncc1	·	·	-1.5	·	-0.5	·
N#CCCN(C(=O)COC(=O)c1ccc2c(c1)OCO2)c1ccccc1	-1.6	0.6	0.6	-0.8	-1.3	-3.8
Cc1cc(C)nc(SCc2cc(=O)c(OC(=O)c3ccc(S(=O)(=O)N4CCCC4)cc3)co2)n1	2.0	129.7*	·	-1.0	·	-11.4
O=C(Nc1ccc(Cl)cc1)NC1CCCCC1Cc1ccco1 (stereo not given)	-0.9	226.5*	·	-8.6	-1.4	-28.4
CN(N=Cc1cccc2cccnc12)c1ccc([N+](=O)[O-])cc1[N+](=O)[O-]	-3.5	0.3	1.8	-4.6	·	-13.6
COc1ccc(NC(=O)Cn2cnc3sc(C)c(S(=O)(=O)N4CCOCC4)c3c2=O)c(OC)c1	4.1	-1.7	15.4*	-0.3	0.2	-0.8
O=C(O)c1[nH]c2ccccc2c1-c1ccccc1	-4.1	-1.2	·	1.9	0.3	0.6
O=c1ccc(-c2n[nH]c(=S)n2-c2ccc(F)c(Cl)c2)n[nH]1	1.7	52.0*	2.7	-2.4	0.3	-3.3
CN(C)C(=O)N1CCC(C(=O)NC2CCCCCCC2)CC1	4.6	33.1*	·	-4.2	0.2	-22.3
